Data published in PubChem BioAssay AID492956 (The Scripps Research Institute Molecular Screening Center, 2010).
Out of some 340,000 compounds screened, about 3,300 (0.97%) were called active.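 How the source made its calls: active means inhibition above the mean over all tested compounds plus 3 SD (cut at about 30% in these data); inactive means the rest.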 This excerpt belongs to a sample that is enriched for actives.

Biological target: Platelet-activating factor acetylhydrolase 2, cytoplasmic (Homo sapiens) (UniProt Q99487)
Experiment: PAFAH2 enzyme inhibitors, primary screen, biochemical, fluorescence polarization, human (AID 492956);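 further: inhibitors block probe labeling of enzyme so polarization drops; 0% = enzyme with DMSO and 100% = wells lacking PAFAH2 protein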
Settings: recombinant PAFAH2, FP-rhodamine activity probe, at 3.39 µM, stronger effect = higher value

SMILES | inhibition
O=C(COC(=O)c1cccnc1Cl)Nc1ccc(S(=O)(=O)N2CCOCC2)cc1 | -2.28% (inactive)
O=C(COC(=O)CNC(=O)c1ccccc1F)NCC(F)(F)F | 1.7% (inactive)
CCCc1cc(=O)[nH]c(SCc2ccc(C#N)cc2)n1 | -7.81% (inactive)
COc1cc(C2C(C(=O)c3sc(C)nc3C)=C(O)C(=O)N2CCN(C)C)cc(OC)c1OC (configuration not stated) | 2.01% (inactive)
O=C(CN1CCCCCC1)Nc1ccc(Br)cc1Br | 2.02% (inactive)
COc1ccc(OC)c(/C=C/C(=O)OCC(=O)Nc2ccc3c(c2)OCCO3)c1 | 43.7% (active)
O=C(COC(=O)CCCN1C(=O)c2cccc3cccc(c23)C1=O)NC1CCS(=O)(=O)C1 (configuration not stated) | 3.81% (inactive)
Cc1ccc(C(=O)OCC(=O)N2CCCCCC2)cc1S(=O)(=O)N1CCOCC1 | 10.7% (inactive)
COc1ccccc1CNC(=O)COC(=O)c1cccs1 | 60.2% (active)
COCC1CCCN(C(=O)c2ccc3oc(C(C)C)nc3c2)C1 (configuration not stated) | 2.06% (inactive)
COc1ccccc1N1CC(C(=O)Nc2ccc(S(=O)(=O)N3CCOCC3)cc2)CC1=O (configuration not stated) | 2.45% (inactive)
CC(C)C(=O)NCC(c1cccs1)S(=O)(=O)c1ccc(F)cc1 (configuration not stated) | -6.08% (inactive)
COCC1CCN(C(=O)c2ccc3oc(Cc4ccccc4)nc3c2)C1 (configuration not stated) | 58.9% (active)
Clc1ccc(CSc2nnc3c(n2)[nH]c2ccccc23)cc1 | -12.8% (inactive)
CC(=O)Nc1ccc(NC(=O)COC(=O)C2CCC(C(C)(C)C)CC2)cc1 (configuration not stated) | 2.02% (inactive)
O=C(COC(=O)c1ccccc1)c1ccc2c(c1)OCCO2 | 2.41% (inactive)
Cc1cnc(NC(=O)c2ccccn2)s1 | 13.5% (inactive)
C/C(=N\NC(=O)CNc1cccc2ccccc12)c1ccc(Br)s1 | 9.68% (inactive)
N#Cc1ccc(C(=O)OCC(=O)NC(=O)NC2CCCCC2)cc1 | 6.68% (inactive)
O=c1cccc(-c2ccc(Br)cc2)o1 | 1.7% (inactive)
CCCN(CCC)C(=O)C1c2ccccc2Oc2ccccc21 | 32.9% (active)
CCCC(=O)N1CCC(CCC(=O)NC2CC2)CC1 | 2.54% (inactive)
CC(OC(=O)c1ccc(S(=O)(=O)N2CCOCC2)cc1)c1ccccc1 (configuration not stated) | 2.29% (inactive)

SMILES | inhibition
CC1(C)C2CCC1(CS(=O)(=O)NCCc1c[nH]c3ccccc13)C(=O)C2 (configuration not stated) | 4.84% (inactive)
O=[N+]([O-])c1cccc(/C([O-])=C(/C(=S)Nc2ccccc2F)[n+]2ccccc2)c1 | -4.94% (inactive)
COc1ccc(NC(=O)CC(NC(C)c2ccccc2)C(=O)O)cc1 (configuration not stated) | 35.8% (active)
CCS(=O)(=O)c1ccc(O)c(NC(=O)COc2ccc(Cl)cc2)c1 | 75.6% (active)
O=C(O)CSc1nccc2ccccc12 | 2.03% (inactive)
COc1ccc(C(CC(=O)N2CCN(c3ccccc3)CC2)c2c(O)cc(OC)cc2OC)cc1 (configuration not stated) | 1.97% (inactive)
CC1CCCCN1C(=O)Cn1c(=O)oc2cc(S(=O)(=O)N3CCCCC3)ccc21 (configuration not stated) | 0.32% (inactive)
Cc1ccc(C(=O)OCC(=O)Nc2ccc(Cl)cn2)cc1S(=O)(=O)N1CCOCC1 | 55.8% (active)
Cc1ccc(-c2nc3c(cnn3-c3ccccc3)c(=O)o2)cc1 | 59.4% (active)
O=C1C(Cl)=C(Oc2ccccc2)C(=O)c2ccccc21 | 43.1% (active)
Cc1ccc(C)c(NC(=O)C2Cc3ccccc3CN2C(=O)OCc2ccccc2)c1 (configuration not stated) | 5.89% (inactive)
CCC(C)NC(=O)C1CCCN(C(=O)NC2CCCCC2)C1 (configuration not stated) | 10.5% (inactive)
Cc1ccccc1Nc1nc(N)nc(CSc2ccccc2)n1 | 3.88% (inactive)
Cc1ccc2[nH]c(=O)c(CN(C)S(=O)(=O)c3cccc4nonc34)cc2c1 | -8.49% (inactive)
Cc1ccc2c(=O)oc(N(C)C)nc2c1 | 33% (active)
CCC(C)c1ccc(NC(=O)COC(=O)C2CCCC2)cc1 (configuration not stated) | 46.3% (active)
CCOC(=O)c1oc2c(CN3CCN(CCO)CC3)c(O)c(CC)cc2c(=O)c1-c1nc2ccccc2s1 | -4.68% (inactive)
CCN(CC)S(=O)(=O)c1ccc2nc(CSc3nnnn3-c3ccc(O)cc3)[nH]c2c1 | -3.11% (inactive)
N#Cc1cccc(NC(=O)COC(=O)c2ccccc2C(=O)c2ccc(Cl)c([N+](=O)[O-])c2)c1 | 58.9% (active)
COc1ccc(C(=O)OCC(=O)NCC2CCCCC2)cc1S(=O)(=O)N1CCCc2ccccc21 | 74.5% (active)
COc1cnn(-c2ccc([N+](=O)[O-])cc2)c(=O)c1Cl | 5.97% (inactive)
Cc1cc(NC(=O)COC(=O)/C=C/c2ccc(C)o2)no1 | 33.3% (active)
COC(=O)c1cc(C(=O)OCC(=O)Nc2cc(C)on2)cc([N+](=O)[O-])c1 | -6.33% (inactive)

SMILES | inhibition
C=CCN(C(=O)Cn1ncc2c1-c1cc(C)ccc1OC2)c1ccccc1 | 7.42% (inactive)
N#CCC(=O)Nc1ccc(C(=O)OCC(=O)Nc2sc3c(c2C#N)CCCC3)cc1 | -11.9% (inactive)
CC1CCc2sc(C(=O)N/N=C/C3CCCCC3)cc2C1 (configuration not stated) | 0.32% (inactive)
O=C(COC(=O)/C=C/c1nc2ccccc2s1)Nc1ccccc1Oc1ccccc1 | -12.4% (inactive)
O=C(COC(=O)c1cc2c(s1)CCCC2)NCc1ccccc1Cl | 67% (active)
O=C1CCc2cc(S(=O)(=O)N3CCC(C(=O)NCc4ccccc4Cl)CC3)ccc2N1 | 7.4% (inactive)
CC(C)N(Cc1ccccc1)C(=O)COC(=O)c1ccccc1SCC(=O)N1CCCC1 | -10.1% (inactive)
COc1cc2c(cc1O)C(SC)=NC(C)(C)C2 | 4.6% (inactive)
COc1cccc(NC(=O)CN(C)C(=O)/C=C/c2cc(OC)ccc2OC)c1 | 1.18% (inactive)
O=C(Cc1ccc([N+](=O)[O-])cc1)Nc1ccc(C(=O)N2CCOCC2)cc1 | 1.43% (inactive)
O=C(COC(=O)c1c2c(nc3ccccc13)CCCC2)c1ccc(Br)s1 | -8.93% (inactive)
Oc1oc(-c2ccccc2Br)nc1/C=N/c1ccccn1 | 68% (active)
O=C(COC(=O)COc1ccccc1F)Nc1cccc(S(=O)(=O)N2CCCCC2)c1 | -7.67% (inactive)
COC(=O)CCSc1nccn1Cc1ccccc1 | 3.07% (inactive)
Cc1ccsc1C(=O)OCC(=O)NCCc1ccccc1 | 25.5% (inactive)
COc1cccc(C(=O)n2ccc(-c3cccs3)n2)c1 | 31.8% (active)
CN(C)[C@@H]1C(=O)C(C(N)=O)=C(O)[C@@]2(O)C(=O)C3=C(O)c4c(O)ccc(Cl)c4[C@@H](O)[C@H]3C[C@@H]12 | 1.11% (inactive)
COC(=O)c1cc(NC(=O)Cc2ccccc2[N+](=O)[O-])ccc1Cl | 0.54% (inactive)
Cc1cc(N)n(-c2ccc(S(=O)(=O)N3CCCC3)cc2[N+](=O)[O-])n1 | 3.65% (inactive)
Cc1cccc(C(=O)Nc2ccc(C(=O)N/N=C/c3cccc(C)n3)cc2)c1 | -6.77% (inactive)
CC(C)Nc1nnc(SC(C)C(=O)N(C)C2CCCCC2)s1 (configuration not stated) | 9.89% (inactive)
CCOc1ccccc1OCC(=O)Nc1ccccc1C(=O)NC1CC1 | 2.58% (inactive)
COc1ccccc1NC(=O)COC(=O)c1ccccc1SCC(=O)N1CCCC1 | 16.2% (inactive)

SMILES | inhibition
CCOC(=O)C1=C(N)N(c2ccc(C)cc2)C2=C(C(=O)CCC2)C1c1cccs1 (configuration not stated) | 11% (inactive)
CCN1CCN(c2ccc(S(=O)(=O)N3CCCCC3)cc2NC(=O)Cc2c(Cl)cccc2Cl)CC1 | 12.9% (inactive)
COc1ccc(C(C)C)cc1S(=O)(=O)Nc1ncn[nH]1 | -3.51% (inactive)
COc1ccc(-c2nnc(SCC(=O)Nc3cccnc3Cl)n2C)cc1 | 0.74% (inactive)
O=C(COc1ccc(Cl)cc1)Nc1ccccc1CO | 0.9% (inactive)
Cn1c2c(c(=O)n(C)c1=O)CN(Cc1ccco1)CN2 | -2.71% (inactive)
CC(CO)(CO)NC(=O)c1ccc(=O)[nH]n1 | -12.6% (inactive)
CCOc1ccc2nc(/N=C/c3nc(-c4ccccc4)oc3O)sc2c1 | 2.86% (inactive)
O=C(CO/N=C/c1ccccc1OC(F)F)NC1CCCC1 | 4.52% (inactive)
O=C(COC(=O)c1cccc(Cl)c1)NC(=O)NCc1ccccc1 | 1.23% (inactive)
C=CCOCCN(C)C1=NS(=O)(=O)c2ccccc21 | -9.33% (inactive)
CCOC(=O)c1c(-c2ccccc2)oc2cc(Br)c(O)c(C=O)c12 | 6.96% (inactive)
O=C(COC(=O)c1ccccc1C(=O)c1ccccc1)c1ccco1 | 43% (active)
CN(CCc1ccccc1)C(=O)c1cccc(NC(=O)Cc2cccc(NC(=O)C3CCCN(C(=O)C4CCC4)C3)c2)c1 (configuration not stated) | -1.94% (inactive)
Nc1ccc(C(=O)OCC(=O)NC2CCS(=O)(=O)C2)cc1[N+](=O)[O-] (configuration not stated) | 0.87% (inactive)
Cc1cnc(C)c(N2CCN(C(=O)C3CCC(=O)N(CCc4cccc(F)c4)C3)CC2)n1 (configuration not stated) | 6.98% (inactive)
Cc1ccc(Cl)cc1NC(=O)COC(=O)C1CCCCC1 | 37.4% (active)
O=C(c1cccnc1)N(c1cc2sc(=O)oc2c2ccccc12)S(=O)(=O)c1ccccc1 | 36.6% (active)
CS(=O)(=O)Nc1ccccc1C(=O)OCC(=O)NC1CC1 | 9.45% (inactive)
CC(C)c1nnc(NC(=O)COC(=O)/C=C/c2ccc([N+](=O)[O-])cc2)s1 | -1.12% (inactive)
O=C(NC(=O)c1ccccc1N1CCCCC1)Nc1ccc(Br)cc1 | -2.91% (inactive)
Cc1cccc(NS(=O)(=O)c2ccc(C(=O)NCC(C)(C)N3CCOCC3)cc2)c1C | -5.69% (inactive)
Cc1ccn2c(=O)nc(SCC(=O)NCc3ccc4c(c3)OCO4)nc2c1 | -12.4% (inactive)
